Experimental data reported in PubChem BioAssay (Tox21).
Unmarked numbers belong to inactive results. Inconclusive results are not listed. A call without a number means that no potency is given here. Activity calls are given as the source filed them. Unless noted, the call rests on the fitted dose curve; in most records, active means well fitted curve in the direction sought with a large enough effect in the repeat runs; inconclusive means weak or mixed curves; inactive means no such curve, though single readings can be large; an effect the other way counts as inactive or inconclusive.

Key:
[1] = target: Thyrotropin receptor (Homo sapiens) (UniProt P16473); assay: qHTS assay to identify small molecule antagonists of the thyroid stimulating hormone receptor (TSHR) signaling pathway (AID 1259385; calls by dose curve; further: nearly all actives have a fitted effect of over 20% in size); conditions: TSHR-HEK293 cAMP HTRF, TSH-stimulated antagonist mode; series mostly up to 92.4 µM
Chain of Thyrotropin receptor (Homo sapiens) (P16473 whole entry, looked up): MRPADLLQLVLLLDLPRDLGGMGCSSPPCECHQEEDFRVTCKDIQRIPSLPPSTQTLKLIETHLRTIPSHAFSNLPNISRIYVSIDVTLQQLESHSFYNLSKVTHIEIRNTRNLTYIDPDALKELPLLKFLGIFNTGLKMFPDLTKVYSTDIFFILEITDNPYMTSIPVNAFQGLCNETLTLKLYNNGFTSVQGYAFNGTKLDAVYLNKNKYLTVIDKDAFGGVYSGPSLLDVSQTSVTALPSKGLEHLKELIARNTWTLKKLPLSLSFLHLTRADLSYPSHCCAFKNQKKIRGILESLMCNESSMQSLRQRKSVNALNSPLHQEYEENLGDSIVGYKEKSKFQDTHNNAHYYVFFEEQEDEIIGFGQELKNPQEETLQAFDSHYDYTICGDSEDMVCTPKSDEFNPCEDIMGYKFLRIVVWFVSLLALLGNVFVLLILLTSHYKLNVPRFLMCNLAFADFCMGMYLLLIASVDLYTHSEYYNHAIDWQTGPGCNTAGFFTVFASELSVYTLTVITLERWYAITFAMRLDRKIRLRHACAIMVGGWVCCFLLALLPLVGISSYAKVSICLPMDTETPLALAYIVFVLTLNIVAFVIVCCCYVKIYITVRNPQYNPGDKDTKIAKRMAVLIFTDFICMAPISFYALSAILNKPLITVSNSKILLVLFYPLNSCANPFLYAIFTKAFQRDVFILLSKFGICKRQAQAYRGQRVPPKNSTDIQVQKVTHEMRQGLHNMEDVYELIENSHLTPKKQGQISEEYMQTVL
Method in brief: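 Antagonist mode: compound-treated TSHR-expressing HEK293 cells were stimulated with 1.5 ng/mL TSH (final) in presence of Ro20-1724 for 30 min at RT. HTRF cAMP detection after 1 h; each compound tested at 15 concentrations, triplicate.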

[2] = qHTS assay to identify small molecule agonists of the estrogen receptor alpha (ER-alpha) signaling pathway in the presence of an antagonist - cell viability counter screen (AID 1259386); conditions: VM7Luc4E2 viability, CellTiter-Fluor fluorescence, 22 h; series mostly up to 92.4 µM; further: nearly all actives have a fitted effect of over 30% in size
Method in brief: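 Compounds tested at 15 concentrations for 22 h at 37C alongside 10.0nM (final) ICI-182,780 antagonist, in VM7Luc4E2 cells grown in phenol red-free, charcoal-stripped medium. Viability read by CellTiter-Fluor fluorescence after 1 h reagent incubation.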

[3] = target: Progesterone receptor (Homo sapiens) (UniProt P06401); assay: qHTS assay to identify small molecule agonists of the progesterone receptor (PR) signaling pathway (AID 1346784; calls by dose curve; further: nearly all actives have a fitted effect of over 30% in size); conditions: PR-UAS-bla HEK293T, beta-lactamase FRET ratio, 16 h; series mostly up to 92.4 µM
Chain of Progesterone receptor (Homo sapiens) (P06401 whole entry, looked up): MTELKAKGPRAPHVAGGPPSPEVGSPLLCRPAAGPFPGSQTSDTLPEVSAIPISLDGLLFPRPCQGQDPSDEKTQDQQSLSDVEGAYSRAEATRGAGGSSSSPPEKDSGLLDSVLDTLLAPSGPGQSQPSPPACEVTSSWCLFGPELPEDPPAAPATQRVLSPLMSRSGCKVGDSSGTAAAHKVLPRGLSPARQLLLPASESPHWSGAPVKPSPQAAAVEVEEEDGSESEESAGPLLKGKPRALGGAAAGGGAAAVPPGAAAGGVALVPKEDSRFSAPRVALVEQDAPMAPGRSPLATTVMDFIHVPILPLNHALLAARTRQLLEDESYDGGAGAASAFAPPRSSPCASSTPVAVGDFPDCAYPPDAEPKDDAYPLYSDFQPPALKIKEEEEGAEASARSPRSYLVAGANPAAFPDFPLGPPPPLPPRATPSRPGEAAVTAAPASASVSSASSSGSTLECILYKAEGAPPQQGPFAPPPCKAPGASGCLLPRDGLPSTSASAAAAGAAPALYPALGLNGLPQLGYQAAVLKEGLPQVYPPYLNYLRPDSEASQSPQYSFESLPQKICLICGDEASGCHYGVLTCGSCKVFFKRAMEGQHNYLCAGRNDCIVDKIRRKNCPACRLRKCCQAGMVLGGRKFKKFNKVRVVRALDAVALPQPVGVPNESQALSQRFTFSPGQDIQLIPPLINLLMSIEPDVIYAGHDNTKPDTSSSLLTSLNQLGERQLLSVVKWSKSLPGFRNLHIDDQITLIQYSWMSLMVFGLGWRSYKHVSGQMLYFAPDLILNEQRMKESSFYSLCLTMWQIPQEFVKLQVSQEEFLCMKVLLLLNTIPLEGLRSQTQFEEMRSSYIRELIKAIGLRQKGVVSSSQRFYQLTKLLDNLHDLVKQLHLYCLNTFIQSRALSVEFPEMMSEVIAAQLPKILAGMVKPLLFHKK
Method in brief: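 Reporter assay, GripTite PR-UAS-bla HEK 293T cells: 16 hr exposure to DMSO-dissolved compounds at 37C, 5% CO2, in steroid-depleted (2% charcoal-stripped FBS) medium; beta-lactamase measured by FRET fluorescence.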

[4] = target: Progesterone receptor (Homo sapiens) (UniProt P06401); assay: qHTS assay to identify small molecule antagonists of the progesterone receptor (PR) signaling pathway (AID 1346795; active means well fitted inhibition curve with a large enough effect in the signal ratio in the repeat runs, not every such curve was filed as active; the % refers to the signal ratio); conditions: PR-UAS-bla HEK293T, beta-lactamase FRET ratio, 16 h; series mostly up to 92.4 µM
Method in brief: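 Stimulus R5020 at 1 nM final; cells HEK293T PR-UAS-bla; medium with 2% charcoal-stripped FBS; compound exposure 16 hr at 37C, 5% CO2; detection by FRET beta-lactamase substrate, 2 hr, room temperature.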

[5] = qHTS assay to identify small molecule antagonists of the progesterone receptor (PR) signaling pathway - cell viability counter screen (AID 1346798); conditions: PR-UAS-bla HEK293T viability, CellTiter-Glo luminescence, 16 h; series mostly up to 92.4 µM; further: nearly all actives have a fitted effect of over 50% in size
Method in brief: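 In the same plates used for the beta-lactamase readout, cell viability of compound- and R5020-treated PR-UAS-bla HEK293T cells (16 hr, 37C) was assessed by CellTiter-Glo luminescence.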

[6] = qHTS assay to identify small molecule agonists of the progesterone receptor (PR) signaling pathway - cell viability counter screen (AID 1346799; calls by dose curve; further: nearly all actives have a fitted effect of over 45% in size); conditions: PR-UAS-bla HEK293T viability, CellTiter-Glo luminescence, 16 h; series mostly up to 92.4 µM
Method in brief: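 Multiplexed viability read: CellTiter-Glo luminescence, 30 min RT, following LiveBLAzer FRET measurement on PR-UAS-bla HEK293T cells exposed to compounds 16 hr.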

[7] = qHTS assay to identify small molecule antagonists of the TGF-beta/Smad signaling pathway - cell viability counter screen (AID 1346824); conditions: SBE-bla HEK293T viability, CellTiter-Glo luminescence; series mostly up to 76.8 µM; further: nearly all actives have a fitted effect of over 50% in size
Method in brief: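 Cytotoxicity counter-screen run in the same wells as the beta-lactamase Smad reporter read: CellTiter-Glo luminescence after 30 min at room temperature. HEK 293T SBE-bla cells had 5 hr compound exposure at 37 C with TGF-beta1 (0.25 ng/mL stock).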

[8] = qHTS assay to identify small molecule agonists of the TGF-beta/Smad signaling pathway - cell viability counter screen (AID 1346829); conditions: SBE-bla HEK293T viability, CellTiter-Glo luminescence, 5 h; series mostly up to 76.8 µM; further: top concentration of the series differs between compounds; nearly all actives have a fitted effect of over 45% in size
Method in brief: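 Tox21 qHTS format: SBE-bla HEK 293T cells treated with DMSO-dissolved compounds for 5 hr; CellTiter-Glo luminescence after 30 min at room temperature.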

[9] = qHTS assay to identify small molecule agonists of the TGF-beta/Smad signaling pathway (AID 1346859; active means well fitted activation curve with a large enough effect in the signal ratio in the repeat runs, not every such curve was filed as active; the % refers to the signal ratio); conditions: SBE-bla HEK293T, TGF-beta/Smad beta-lactamase reporter, 5 h; series mostly up to 76.8 µM
Method in brief: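 Screening used HEK 293T SBE-bla cells at 4,000/well. Test agents: 5 hr, 37 C. Detection: FRET substrate, 2 hr RT, then excitation 405 nm with emissions at 460 and 530 nm.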

[10] = target: Thyrotropin-releasing hormone receptor (Homo sapiens) (UniProt P34981); assay: qHTS assay to identify small molecule antagonists of the thyrotropin-releasing hormone receptor (TRHR) signaling pathway (AID 1346877; active means well fitted inhibition curve with a large enough effect in the repeat runs, not every such curve was filed as active); conditions: TRHR-HEK293, TRH-induced calcium fluorescence, antagonist mode; series mostly up to 51.3 µM
Chain of Thyrotropin-releasing hormone receptor (Homo sapiens) (P34981 whole entry, looked up): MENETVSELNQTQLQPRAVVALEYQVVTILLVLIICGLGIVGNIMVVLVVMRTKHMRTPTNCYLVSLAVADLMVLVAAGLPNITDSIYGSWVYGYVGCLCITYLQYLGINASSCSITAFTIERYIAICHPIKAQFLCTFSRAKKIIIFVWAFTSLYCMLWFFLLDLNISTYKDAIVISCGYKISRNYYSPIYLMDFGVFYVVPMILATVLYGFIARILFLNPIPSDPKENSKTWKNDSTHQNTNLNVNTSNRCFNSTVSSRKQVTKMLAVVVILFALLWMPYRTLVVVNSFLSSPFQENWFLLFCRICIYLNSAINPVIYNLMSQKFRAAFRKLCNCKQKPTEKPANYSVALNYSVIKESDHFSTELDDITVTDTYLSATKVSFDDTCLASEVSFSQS
Method in brief: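 Antagonist mode: after a 5 min room-temperature compound exposure, cells were stimulated with 1 nM (final) TRH. Dye-loaded TRHR-HEK293 cells were used, and calcium-dependent fluorescence was followed for 3 min, with 15-point titrations run in triplicate.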

[11] = target: Thyrotropin-releasing hormone receptor (Homo sapiens) (UniProt P34981); assay: qHTS assay to identify small molecule agonists of the thyrotropin-releasing hormone receptor (TRHR) signaling pathway (AID 1346891; calls by dose curve); conditions: TRHR-HEK293 calcium fluorescence, agonist mode; series mostly up to 57.6 µM
Method in brief: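 Readout was intracellular calcium fluorescence in TRHR-Hek293 cells. Cells were incubated 18 h, dye-loaded 2 h at 37 °C, and treated with compound in agonist mode.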

[12] = Human pregnane X receptor (PXR) small molecule agonists, qHTS cell viability counter screen (AID 1346977); conditions: PXR-Luc HepG2 viability, CellTiter-Fluor, 24 h; series mostly up to 92.4 µM; further: nearly all actives have a fitted effect of over 50% in size
Method in brief: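 In each well, the PXR reporter HepG2 line was checked for viability: CellTiter-Fluor reagent added 23hr post-dosing, fluorescence read after 1hr incubation at 37C.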

[13] = Caspase-3/7 induction in HepG2 cells by small molecules, qHTS assay (AID 1346978); conditions: HepG2 caspase-3/7 activation, Caspase-Glo luminescence, 17 h; series mostly up to 92.4 µM; further: nearly all actives have a fitted effect of over 15% in size
Method in brief: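 Caspase-3/7 induction was measured by Caspase-Glo 3/7 luminescence (30 min, room temperature) after a 17 hr compound exposure of wild-type HepG2 cells seeded at 2,000 per well and pre-incubated 5 hr.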

[14] = Caspase-3/7 induction in CHO-K1 cells by small molecules, qHTS assay (AID 1346980); conditions: CHO-K1 caspase-3/7 induction, Caspase-Glo luminescence, 17 h; series mostly up to 92.4 µM; further: nearly all actives have a fitted effect of over 15% in size
Method in brief: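 Luminescent Caspase-Glo 3/7 read (30min, room temperature) quantified apoptosis induction. Cells were wild-type CHO-K1, treated with compound for 17hr at 37 C and 5% CO2.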

[15] = Caspase-3/7 induction in HepG2 cells by small molecules, qHTS cell viability counter screen (AID 1346981); conditions: CellTiter-Fluor fluorescence, 17 h; series mostly up to 92.4 µM; further: nearly all actives have a fitted effect of over 30% in size
Method in brief: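 CellTiter-Fluor fluorescence measured viability in the same wells used for Caspase-Glo 3/7. HepG2 (wild type) at 2,000 cells/well were pre-incubated 5 hr, dosed, and given reagent at 16 hr, with 1 hr further at 37C.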

[16] = target: Nuclear receptor subfamily 1 group I member 2 (Homo sapiens) (UniProt O75469); assay: Human pregnane X receptor (PXR) small molecule agonists, qHTS assay (AID 1346982); conditions: PXR-Luc HepG2, CYP3A4 luciferase reporter, 24 h; series mostly up to 92.4 µM; further: nearly all actives have a fitted effect of over 35% in size; further: potency means the concentration at half of the fitted maximal effect
Chain of Nuclear receptor subfamily 1 group I member 2 (Homo sapiens) (O75469 whole entry, looked up): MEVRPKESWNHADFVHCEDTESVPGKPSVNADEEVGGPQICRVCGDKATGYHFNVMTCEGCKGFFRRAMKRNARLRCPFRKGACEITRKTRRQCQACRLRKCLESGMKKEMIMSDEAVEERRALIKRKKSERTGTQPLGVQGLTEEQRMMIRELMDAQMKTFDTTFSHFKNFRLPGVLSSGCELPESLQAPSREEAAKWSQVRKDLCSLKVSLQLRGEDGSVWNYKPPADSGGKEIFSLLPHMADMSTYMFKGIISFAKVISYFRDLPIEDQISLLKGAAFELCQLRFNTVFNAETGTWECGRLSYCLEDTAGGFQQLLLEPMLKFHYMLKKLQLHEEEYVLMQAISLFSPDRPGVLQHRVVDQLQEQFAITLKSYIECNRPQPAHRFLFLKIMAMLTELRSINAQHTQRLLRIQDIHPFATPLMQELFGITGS
Method in brief: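 Agonist mode: luminescence from ONE-Glo after 24 h compound exposure at 37C in HepG2 cells carrying hPXR-responsive CYP3A4 luciferase, plated in charcoal-stripped serum medium 5 h beforehand.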

[17] = Caspase-3/7 induction in CHO-K1 cells by small molecules, qHTS cell viability counter screen (AID 1346979); conditions: CellTiter-Fluor fluorescence, 17 h; series mostly up to 92.4 µM; further: nearly all actives have a fitted effect of over 35% in size
Method in brief: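 Following a 5hr settling period, CHO-K1 cells at 1,500 per well received DMSO-dissolved compounds. Cell viability was quantified 16hr later by CellTiter-Fluor fluorescence, measured after 1hr with reagent at 37C.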

[18] = target: Nuclear receptor subfamily 1 group I member 2 (Rattus norvegicus) (UniProt Q9R1A7); assay: Rat pregnane X receptor (rPXR) activation by small molecules, qHTS assay (AID 1346983); conditions: rPXR luciferase reporter cells, One-Glo luminescence, 24 h; max activation: stronger effect = higher value; further: nearly all actives have a fitted effect of over 20% in size
Chain of Nuclear receptor subfamily 1 group I member 2 (Rattus norvegicus) (Q9R1A7 whole entry, looked up): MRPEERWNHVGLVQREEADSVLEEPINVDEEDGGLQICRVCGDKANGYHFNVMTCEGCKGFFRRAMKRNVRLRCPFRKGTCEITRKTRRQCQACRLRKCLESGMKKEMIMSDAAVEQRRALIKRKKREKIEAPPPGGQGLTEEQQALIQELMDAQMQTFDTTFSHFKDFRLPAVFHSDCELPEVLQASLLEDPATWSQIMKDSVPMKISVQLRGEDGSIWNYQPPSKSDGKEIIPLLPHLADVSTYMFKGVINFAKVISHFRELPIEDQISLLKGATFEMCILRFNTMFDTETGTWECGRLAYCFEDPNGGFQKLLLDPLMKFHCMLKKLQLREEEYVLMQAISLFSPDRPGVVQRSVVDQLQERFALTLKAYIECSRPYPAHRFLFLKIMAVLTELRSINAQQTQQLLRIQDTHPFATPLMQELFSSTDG
Method in brief: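 Luminescent readout (One-Glo luciferase, 30 min room temperature) followed 24 hr compound treatment at 37 C of rPXR cells plated 2,000 per well and preincubated 5hr; qHTS format with compounds delivered in DMSO.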

[19] = target: Nuclear receptor subfamily 1 group I member 2 (Homo sapiens) (UniProt O75469); assay: CYP3A4 induction through human pregnane X receptor (PXR) by small molecules, qHTS assay (AID 1346984); conditions: DPX-2 HepG2 PXR, CYP3A4-luciferin luminescence, 24 h; series mostly up to 46.1 µM; further: nearly all actives have a fitted effect of over 40% in size
Method in brief: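 Read-out is luminescence after One-Glo addition, following a 3 hr, 37C incubation with Luciferin-IPA CYP3A4 substrate (3uM final). Before that, compounds were on DPX-2 cells (HepG2 co-transfected with PXR element plus CYP3A4-promoter luciferase) for 24 hr at 37C.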

[20] = target: Nuclear receptor subfamily 1 group I member 2 (Homo sapiens) (UniProt O75469); assay: Human pregnane X receptor (PXR) activation by small molecules, qHTS assay (AID 1346985); conditions: DPX-2 HepG2 CYP3A4-luciferase, 24 h; series mostly up to 38.3 µM; further: nearly all actives have a fitted effect of over 40% in size
Method in brief: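 DPX-2 cells (HepG2 co-transfected with a PXR response element and a CYP3A4-promoter luciferase construct) were seeded at 2,000 per well, rested 5 hr at 37C, then exposed to DMSO-dissolved compounds for 24 hr. Activation was read as luciferase luminescence.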

## CCCCC1CCCCC(=O)O1 (centres undefined)
[1]
  Potency: inactive
[2]
  outcome: inactive
[3]
  Potency: inactive
[4]
  Potency: inactive
[5]
  Potency: inactive
[6]
  Potency: inactive
[7]
  outcome: inactive
[8]
  outcome: inactive
[9]
  outcome: inactive
[10]
  outcome: inactive
[11]
  outcome: inactive
[12]
  Potency: inactive
[13]
  outcome: inactive
[14]
  outcome: inactive
[15]
  outcome: inactive
[16]
  Potency: inactive

## FC(F)(F)C(F)(F)C(F)(F)C(F)(F)C(F)(F)C(F)(F)C(F)(F)C(F)(F)C(F)(F)C(F)(F)F
[1]
  activity change, negative = inhibition: -3.91% [at 8.39 µM]
[2]
  activity change, negative = cytotoxicity: 4.74% [at 8.39 µM]
[3]
  activation: 2.84% [at 8.39 µM]
[4]
  activity change, negative = inhibition: 0.137% [at 8.39 µM]
[5]
  activity change, negative = cytotoxicity: 3.97% [at 8.39 µM]
[6]
  activity change, negative = cytotoxicity: 0% [at 8.39 µM]
[7]
  viability change, negative = cytotoxic: -11.6% [at 6.97 µM]
[8]
  activity change, negative = cytotoxicity: 13.6% [at 6.97 µM]
[9]
  activation: 2.81% [at 6.97 µM]
[11]
  activation: 0.116% [at 5.23 µM]
[12]
  activity change, negative = cytotoxicity: 1.13% [at 8.39 µM]
[13]
  caspase activation: -0.76% [at 8.39 µM]
[17]
  activity change, negative = cytotoxicity: 7.28% [at 8.39 µM]
[14]
  caspase-3/7 activation: -0.497% [at 8.39 µM]
[15]
  activity change, negative = cytotoxicity: 5.96% [at 8.39 µM]
[16]
  activation: -1.65% [at 8.39 µM]

## Cc1ccc(N)cc1[N+](=O)[O-]
[1]
  Potency: inactive
[2]
  outcome: inactive
[3]
  Potency: inactive
[4]
  Potency: inactive
[5]
  Potency: inactive
[6]
  Potency: inactive
[7]
  outcome: inactive
[8]
  outcome: inactive
[9]
  outcome: inactive
[10]
  outcome: inactive
[11]
  outcome: inactive
[13]
  outcome: inactive
[17]
  Potency: inactive
[14]
  outcome: inactive
[15]
  outcome: inactive
[16]
  Potency: 10.9 µM (active)

## O=C(O)c1ccc[n+]([O-])c1
[1]
  Potency: inactive
[2]
  outcome: inactive
[3]
  Potency: inactive
[4]
  Potency: inactive
[5]
  Potency: inactive
[6]
  Potency: inactive
[7]
  outcome: inactive
[8]
  outcome: inactive
[9]
  outcome: inactive
[10]
  outcome: inactive
[11]
  outcome: inactive
[12]
  Potency: inactive
[13]
  outcome: inactive
[14]
  outcome: inactive
[15]
  outcome: inactive
[16]
  Potency: inactive
[18]
  max activation: -2.52%
[19]
  Potency: inactive
[20]
  Potency: inactive

## CCCCCCC(=O)OCC
[1]
  Potency: inactive
[2]
  outcome: inactive
[3]
  Potency: inactive
[4]
  Potency: inactive
[5]
  Potency: inactive
[6]
  Potency: inactive
[7]
  outcome: inactive
[8]
  outcome: inactive
[9]
  outcome: inactive
[10]
  outcome: inactive
[11]
  outcome: inactive
[12]
  Potency: inactive
[13]
  outcome: inactive
[14]
  outcome: inactive
[15]
  outcome: inactive
[16]
  Potency: inactive

## CC(C)c1cccc(O)c1
[1]
  Potency: inactive
[2]
  outcome: inactive
[3]
  Potency: inactive
[4]
  Potency: inactive
[5]
  Potency: inactive
[6]
  Potency: inactive
[7]
  outcome: inactive
[8]
  outcome: inactive
[9]
  outcome: inactive
[11]
  outcome: inactive
[12]
  Potency: inactive
[13]
  outcome: inactive
[17]
  Potency: inactive
[14]
  outcome: inactive
[15]
  outcome: inactive
[16]
  Potency: inactive
